Sampled rows, rich in hits. Any-hit rate of the full collection: about 2%.
Her2 expr inh – inhibitors of Her2 protein expression, primary screen, SKBR-3 cells, AlphaScreen, 66K library; SKBR-3 HER2 protein level, 18-24 h; hits give low values; HER2 level % of control, % at 10 µM; 0.69% of 65,000 active; AID 645, 2007;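 active = HER2 level under 5% of the carrier-only control; inconclusive = no clear call, values can overlap the other calls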;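 also: 100% = DMSO carrier and 0% = 500 nM PU-H71 HSP90 inhibitor; lower value means stronger loss of Her2 protein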
SK-BR-3 tox 24h – SK-BR-3 proliferation inhibitors, primary screen, cell-based, human, 24 h; SK-BR-3 viability, CellTiter-Glo ATP luminescence; hits give low values; viability, % at 10 µM; 0.47% of 41,000 active;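 active = viability at or below the median of all test compounds minus 3 SD, in both replicates if run twice, cut at about 45% in these data; inconclusive = duplicate replicates that disagree with each other; inactive = viability above that cutoff in every replicate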;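 also: 100% = median untreated cell wells and 0% = median positive control drug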
Jurkat tox 60K – cytotoxicity toward Jurkat T cells, primary screen, cytotoxicity control, cell-based, Jurkat E6.1, 60K MLSMR library; 1.2% of 56,000 active; inhibition, % at 4 µM; Jurkat E6.1 viability, ATP luminescence, 48 h;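 active = inhibition above the mean inhibition of all tested compounds plus 3 SD, cut at about 28% in these data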
* marks the source's active call; other numbers are inactive results; ? = inconclusive; . = no result shown.

SMILES	Her2 expr inh	SK-BR-3 tox 24h	Jurkat tox 60K
CCn1cc(C(=O)Nc2ccc(NC(=O)c3ccco3)cc2)c(=O)c2ccc(C)nc21	80	93	7
Cc1ccc(C)c2[nH]c(=O)c(CN(CCN3CCCC3)C(=O)Nc3cccc(Cl)c3)cc12	63	.	51*
CCOc1ccc2nc(NC(=O)COC)sc2c1	.	78	.
COc1cc(C2=NOC(C(=O)Nc3ccc(C(C)=O)cc3)C2)cc(OC)c1OC (configuration not stated)	167	.	-10
CC(C)c1nc(SCC(=O)NCc2ccc3c(c2)OCO3)c2c(=O)n(C)c(=O)n(C)c2n1	89	.	-4
Cc1ccc(C(=O)CCNc2ccc(F)c(Cl)c2)o1	102	118	83*
COC(=O)C1=C(C)N(c2ccc(Cl)c(Cl)c2)C(=O)C1	101	79	64*
COc1ccccc1C(CCN(Cc1cccs1)C(C)=O)c1ccco1 (configuration not stated)	83	88	9
Cn1c(OCc2ccc3c(c2)OCO3)nc2c1c(=O)n(Cc1cccc(Cl)c1)c(=O)n2C	104	87	.
Cc1cc(NC(=O)CCCSc2nc(-c3ccco3)cc(C(F)(F)F)n2)no1	99	103	-3
Cc1nc(COC(=O)c2c(C)nn(-c3ccccc3)c2C)cs1	70	87	-1
CCc1cc2c(=O)c(-c3nc4ccccc4[nH]3)coc2c(CN2CCCC(C)C2)c1O (configuration not stated)	76	.	-2
O=C(NCCCn1ccnc1)Nc1cccc(Cl)c1	96	90	-1
COc1ccc(CN2C(=O)NC3(CCCCCC3)C2=O)cc1F	88	.	-7
CN1C(=O)C2(N=c3ccccc3=N2)c2ccccc21	50	75	.
CCc1c(C)nc2ncnn2c1NCCc1ccc(OC)c(OC)c1	94	92	16
COC(=O)C1Cc2c([nH]c3ccccc23)CN1 (configuration not stated)	-19*	89	-2
COc1ccc(C2=CC(c3ccc(Cl)cc3)n3cnnc3N2)cc1OC (configuration not stated)	91	40*	.
NC(=O)c1oc2ccccc2c1NC(=O)c1ccco1	36	.	-6
Cc1noc(C)c1CSc1nnc2cc(C)c3ccccc3n12	72	.	-6
COc1ccc2oc(=O)c(C(=O)N3CCN(C45CC6CC(CC(C6)C4)C5)CC3)cc2c1	82	112	0
CCOc1ccc2ccccc2c1C(=O)N1CCN(c2ccccc2)CC1	65	74	85*
CCCNc1nc2c(c(=O)n(C)c(=O)n2C)n1Cc1cccc(C)c1	128	.	59*
CCc1ccc(CCC(=O)Nc2sc3c(c2C#N)CCCC3)o1	82	100	89*
O=C(c1cccc(F)c1)N1CCN(c2cccc(C(F)(F)F)c2)CC1	156	.	-4
SMILES	Her2 expr inh	SK-BR-3 tox 24h	Jurkat tox 60K
Cc1ccc(-c2noc(C3CCCN(C(=O)c4ccc(F)cc4F)C3)n2)cc1 (configuration not stated)	48	42*	6
COC(=O)Cn1cnc(=O)c(C#N)c1/C=C/N(C)C	104	.	2
Cc1ccccc1OCCCC(=O)Nc1nccs1	-20*	.	.
O=c1[nH]c(NCc2ccco2)nnc1Cc1ccccc1Cl	133	115	.
COc1cc(C2C3=C(Nc4ncnn42)c2ccccc2CC3)cc(OC)c1OC (configuration not stated)	67	.	98*
NC(=O)C1(N2CCCCC2)CCN(C(=O)c2ccc(-n3cnnn3)cc2)CC1	145	42*	-6
CC(O)CNc1nc2c(c(=O)n(C)c(=O)n2C)n1Cc1cccc(Br)c1 (configuration not stated)	85	86	28*
Cc1nc(NC(=O)CSc2nc3cccnc3n2C2CCCCC2)sc1C	77	86	-1
Cc1noc(C)c1COC(=O)CCCc1c[nH]c2ccccc12	87	.	-2
CC1CCN(C2CC(=O)N(c3ccc(Br)cc3Br)C2=O)CC1 (configuration not stated)	92	.	.
Cn1c(=O)c2c(nc(NCCCO)n2CCc2ccccc2)n(C)c1=O	105	.	.
COCCOC(=O)c1[nH]c2c(c1C)C(=O)CC(c1cc(OC)ccc1OC)C2 (configuration not stated)	70	.	65*
CC(=O)c1cccc(NC(=O)NC2CCCCC2)c1	94	.	-2
COc1ccccc1NC(=O)C1=C(C)NC(=O)NC1c1cccc(OC)c1OC (configuration not stated)	107	87	5
C[C@H]1C[C@@H]2[C@H]([C@@H](O)C[C@@]3(C)[C@H]2CC[C@]3(O)C(=O)CO)[C@@]2(C)C=CC(=O)C=C12	103	110	.
CCOc1cc(S(=O)(=O)N2CCN(Cc3ccccc3)CC2)ccc1Br	71	93	-3

Compound activity (PubChem)
